Compounds without any hit were thinned out: in the full panel of roughly 79,000, 15% have a hit. The source made the active and inactive calls. Cut-off read from the data, not from the text of the source: active = growth inhibition above about 70%; inactive = the rest.
Tests used:
[1] = NCI Yeast Anticancer Drug Screen. Data for the rad50 strain (AID 155);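 note: 0% = growth of vehicle-only cultures of the same strain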; settings: S. cerevisiae rad50 strain growth inhibition; at 50.0 µM; stronger effect = higher value
How it was run: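 A DNA repair-deficient yeast mutant serves as the test organism; compound-induced growth inhibition is calculated against vehicle-treated cells.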

[2] = NCI Yeast Anticancer Drug Screen. Data for the mec2-1 strain (AID 157); settings: S. cerevisiae mec2-1 strain, at 50.0 µM, stronger effect = higher value
How it was run: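 Cells of the genetically defined mec2-1 yeast strain are incubated with test compound. Inhibition of growth is calculated against vehicle-treated controls.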

[3] = NCI Yeast Anticancer Drug Screen. Data for the sgs1 mgt1 strain (AID 161);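 note: 0% = growth of cultures given vehicle only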; settings: S. cerevisiae sgs1 mgt1 strain, at 50.0 µM, stronger effect = higher value
How it was run: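 Read-out: growth inhibition vs vehicle controls. Cells: mutant yeast strain deficient in DNA damage repair.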

[4] = NCI Yeast Anticancer Drug Screen. Data for the cln2 rad14 strain (AID 165);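 note: 0% = growth equal to vehicle treated cultures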; settings: S. cerevisiae cln2 rad14 strain, at 50.0 µM, stronger effect = higher value
How it was run: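 The screen exposed genetically defined yeast (cln2 rad14) to test compounds and scored growth inhibition relative to vehicle-treated controls.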

[5] = NCI Yeast Anticancer Drug Screen. Data for the bub3 strain (AID 167); settings: S. cerevisiae bub3 mutant strain, at 50.0 µM, stronger effect = higher value
How it was run: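 Inhibition values come from growth of compound-treated mutant yeast normalised to vehicle-treated controls.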

[6] = NCI Yeast Anticancer Drug Screen. Data for the mlh1 rad18 strain (AID 175); settings: S. cerevisiae mlh1 rad18 strain growth inhibition; at 50.0 µM; stronger effect = higher value
How it was run: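 Compound-treated yeast growth, normalised to vehicle controls. Strain bears defined DNA repair mutations.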

Measured: growth inhibition

FC(F)(F)c1cccc(CSCc2c(CSCc3cccc(C(F)(F)F)c3)c(CSCc3cccc(C(F)(F)F)c3)c(CSCc3cccc(C(F)(F)F)c3)c(CSCc3cccc(C(F)(F)F)c3)c2CSCc2cccc(C(F)(F)F)c2)c1
inactive: [1] -12.7% | [2] -2.5% | [3] -6.35% | [4] 12.2% | [5] -7.65% | [6] 7.45%

O=C(NCCCl)NCc1ccccc1
inactive: [1] -10.9% | [2] 2.35% | [3] 1.4% | [4] -40.1% | [5] -15.2% | [6] -2%

CCCCCCCCCCCCCCCC(=O)N(CCCCCCCCCCC(=O)O)CC(O)C(O)C(OC1OC(CO)C(O)C(O)C1O)C(O)CO (stereo not drawn)
inactive: [1] -8.15% | [2] -23.6% | [3] 10.2% | [4] -22.3% | [5] 50.6% | [6] -15.8%

COc1ccc(S(=O)(=O)N/N=C/c2cccc([N+](=O)[O-])c2O)cc1
inactive: [1] 9.3% | [2] -3.7% | [3] 19.7% | [4] 2% | [5] 12% | [6] 32.6%

CC1CC(C#N)=C2NCCCCN2C1=O (stereo not drawn)
inactive: [1] -21.6% | [2] -44.8% | [3] -2.25% | [4] 3.65% | [5] -7.9% | [6] -14.3%

OCn1c2ccccc2c2ccccc21
inactive: [1] 19.8% | [2] 0.55% | [3] 33.7% | [4] 20.8% | [5] 35.9% | [6] 19.8%

CC(=O)CC(=O)NCCNC(=O)CC(C)=O
inactive: [1] -4.55% | [2] -11.6% | [3] 10.3% | [4] 6.4% | [5] -4.55% | [6] 8.85%

O=C(c1ccccc1)C(O)(c1ccccc1)C(c1ccccc1)c1ccccc1 (stereo not drawn)
inactive: [1] 5.8% | [2] 18.6% | [3] 16.9% | [4] 13% | [5] 6.75% | [6] 8.05%

COC(=O)c1cc(C)n(C)c(=O)c1C#N
inactive: [1] 12.6% | [2] 12.5% | [3] -0.85% | [4] 22.1% | [5] 13.9% | [6] 2.9%

CC(=O)N(C(C)=O)n1c(Cc2ccc(Cl)cc2)n[nH]c1=O
inactive: [1] 32.1% | [2] -53.7% | [3] -26.3% | [4] -5.55% | [5] -30.9% | [6] -65%

O=C(O)c1ccc(N2C(=O)c3ccccc3C2=O)cc1
inactive: [1] -19.1% | [2] 4.8% | [3] 1.95% | [4] -10.1% | [5] -18.3% | [6] 41.9%

Cc1cc(N=Nc2c(O)c3ccccc3[nH]c2=O)ccc1N=Nc1ccc(C(=O)O)cc1
inactive: [1] 1.65% | [2] -9.15% | [3] 3.5% | [4] 1.1% | [5] -14.1% | [6] -8.05%

Nc1ccc(C(=O)O)cc1Cl
inactive: [1] 0.85% | [2] 0.75% | [3] 2.9% | [4] -35.5% | [5] -6.3% | [6] -22.2%

CCOC(=O)c1cc(C=O)nc2c(Cl)cc(Cl)cc12
inactive: [1] 18.7% | [2] 6.25% | [3] 22.4% | [4] 5.9% | [5] 3.8% | [6] 17.6%

CC(C)(C#N)OC(=O)c1cccc(C(=O)OC(C)(C)C#N)c1Sc1ccccc1
inactive: [1] 41.8% | [2] -2.6% | [3] -7.25% | [4] 7.55% | [5] -2% | [6] -1.55%

O=C1NC(=O)N2CC(CI)OC2C1c1ccccc1 (stereo not drawn)
inactive: [1] 0.25% | [2] 12.8% | [3] 10.2% | [4] 6.55% | [5] -6.6% | [6] 11.4%

CCCOC(=O)C1(C)CCC(=O)O1 (stereo not drawn)
inactive: [1] 3.7% | [2] 6.1% | [3] 23.4% | [4] -19.9% | [5] -13.2% | [6] -8.85%

CC(=O)S
inactive: [1] -36.5% | [2] -18.4% | [3] -11.9% | [4] -24.2% | [5] 6.35% | [6] 5.7%

C=CSC(=S)Sc1ccccc1
inactive: [1] 25.6% | [2] 28.4% | [3] -1.15% | [4] 3.45% | [5] 19% | [6] 12.9%

CCCCCCCCCCCCCCCC(=O)NC(CCCCN)C(=O)NC(CCCCN)C(=O)OCC (stereo not drawn)
active: [1] 77.9% | [2] 97% | [4] 94.5%
inactive: [3] 68.9% | [5] 47.4% | [6] 65.5%

OC(CNC1CCCCC1)(c1ccccc1)c1ccccc1
inactive: [1] -11.2% | [2] -8.35% | [3] 13.9% | [4] 10.8% | [5] 30.2% | [6] -20.6%

CSC(=S)n1nc(C)c(N=Nc2ccccc2[N+](=O)[O-])c1C
inactive: [1] 26.5% | [2] -2.85% | [3] 0.15% | [4] 5.05% | [5] 7.95% | [6] 7.75%

C=CCN(CC=C)C(=S)NC(=O)c1ccccc1
inactive: [1] 17.8% | [2] 27.8% | [3] 53.2% | [4] 16.9% | [5] 28.3% | [6] 2.25%

O=C(CI)NCC(O)CNC(=O)CI
inactive: [1] 16.9% | [2] 13.9% | [3] 18% | [4] 27.6% | [5] 9.2% | [6] 36.5%

CC(C)C1OC2OCCCC2C(C(C)C)O1 (stereo not drawn)
inactive: [1] 17.2% | [2] -5.85% | [3] 8.15% | [4] -11.9% | [5] -22.1% | [6] 11%

CS(=O)(=O)Nc1ccccc1-c1nc2ccccc2c(=O)o1
inactive: [1] 26.6% | [2] 30.7% | [3] 27.2% | [4] 14.3% | [5] 33.2% | [6] 27.7%

Cc1nnc2n1N=C(c1ccccc1)C(c1ccccc1)S2 (stereo not drawn)
inactive: [1] 31.8% | [2] 29.9% | [3] 33.5% | [4] 25.9% | [5] 57.4% | [6] 40.3%

CSc1ccc(C(N)=O)cn1
inactive: [1] -1.2% | [2] -12.2% | [3] -7.05% | [4] -36% | [5] -22.1% | [6] 1.15%

COC(=O)CCc1c[nH]c2ccc(N)cc12
inactive: [1] -12.8% | [2] -31.2% | [3] -14.8% | [4] 18.2% | [5] -14.5% | [6] -13.7%

CCOP(=O)(OCC)C1(O)CC(n2cc(C)c(=O)[nH]c2=O)OC1CO (stereo not drawn)
inactive: [1] 7.3% | [2] 59.1% | [3] -15.2% | [4] 27.1% | [5] -5.05% | [6] -37.7%

N#CN=C(N(Cc1ccccc1)Cc1ccccc1)N(Cc1ccccc1)Cc1ccccc1
inactive: [1] -3.65% | [2] -12.4% | [3] -18.6% | [4] 20.6% | [5] 12.4% | [6] -14.1%

CCCN(N)CCC
inactive: [1] -8.15% | [2] -16.6% | [3] -7.8% | [4] -45.2% | [5] 0.25% | [6] -1.6%

O=C(O)/C=C\CCCCC(=O)O
inactive: [1] 35.4% | [2] 0.95% | [3] 15.1% | [4] 6.75% | [5] 13.8% | [6] 37.5%

CC(c1ccc2ccc3cccc4ccc1c2c34)C(C(=O)O)C(=O)O (stereo not drawn)
inactive: [1] -0.85% | [2] -15.8% | [3] 8.6% | [4] -7.15% | [5] 0.75% | [6] 5.7%

[C-]#[N+]C([N+]#[C-])=C(C)OCC
inactive: [1] 7.9% | [2] 5.1% | [3] -5.2% | [4] 10.8% | [5] 21.6% | [6] 2.5%

CCN(CC)CCOC(=O)c1cc(C(C)O)nc2ccccc12 (stereo not drawn)
inactive: [1] 0.6% | [2] 12.3% | [3] -10.5% | [4] 0.55% | [5] 21.6% | [6] -7.1%

CN(C)CC(CN(C)C)C(=O)/C=C/c1ccc(O)cc1
inactive: [1] 1.4% | [2] -2.25% | [3] 6.05% | [4] 6.35% | [5] 22.4% | [6] 5.5%

O=C1CCCCc2cccc(O)c21
inactive: [1] 2% | [2] -3.85% | [3] -1.95% | [4] 24.3% | [5] 2.4% | [6] 2.1%
